Data: PubChem BioAssay AID504757 (Sanford-Burnham Center for Chemical Genomics, 2011)
The list shows a part of the results. Activity calls are given as the source filed them. Rule as the data show it: active = inhibition above about 39%; inactive = the rest.

Molecular target: Cysteine protease ATG4B (Homo sapiens) (UniProt Q9Y4P1)
Test: re-tested blockers of ATG4B cleavage activity – biochemical, fluorescence, single concentration, confirmation (AID 504757)
Details: ATG4B protease fluorescent substrate cleavage assay; at 8.33 µM; active compounds read high

Chain of Cysteine protease ATG4B (Homo sapiens) (Q9Y4P1 whole entry, looked up): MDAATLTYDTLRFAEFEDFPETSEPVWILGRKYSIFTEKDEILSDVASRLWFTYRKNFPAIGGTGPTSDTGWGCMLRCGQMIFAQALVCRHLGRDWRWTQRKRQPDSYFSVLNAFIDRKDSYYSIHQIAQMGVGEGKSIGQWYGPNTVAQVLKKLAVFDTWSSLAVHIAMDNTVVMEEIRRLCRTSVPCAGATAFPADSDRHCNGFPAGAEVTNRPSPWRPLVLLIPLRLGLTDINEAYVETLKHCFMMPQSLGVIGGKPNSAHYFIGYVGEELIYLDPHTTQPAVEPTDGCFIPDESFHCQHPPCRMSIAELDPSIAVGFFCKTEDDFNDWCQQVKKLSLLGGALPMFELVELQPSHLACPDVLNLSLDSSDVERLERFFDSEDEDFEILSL

Q: For Cc1cc(OCc2cc(C(=O)O)oc2C)c2c3c(c(=O)oc2c1)CCCC3, which inhibition is on record?
A: 66.3% (active)
